# PubChem BioAssay (Tox21)
# Where “and” joins values, the source holds several entries; their conditions need not be identical. Equal entries are not always repeated. Results filed as inconclusive are left out. Calls of active or inactive are those of the source. Calls come from the whole dose curve; as a rule, active = well fitted curve in the direction sought with a large enough effect in the repeat runs; inconclusive = weak or mixed curves; inactive = no such curve, though single readings can be large; an effect the other way counts as inactive or inconclusive.
# Experiment: qHTS assay for identifying genotoxic compounds that show differential cytotoxicity against isogenic chicken DT40 cell lines with known DNA damage response pathways - wild type cell line (AID 743012); note: nearly all actives have a fitted effect of over 60% in size
# Conditions: DT40 wild type chicken cells viability, CellTiter-Glo, 40 h; series mostly up to 68.4 µM
# Summary of the method: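 Endpoint: CellTiter-Glo luminescence, 30 min RT. Cells: wild type DT40, 300/well. Exposure: compounds in DMSO, 40 h, 37 C/5% CO2, after ~0.5 h pre-incubation.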
# Potency is the fitted concentration of half-maximal effect.
row,Compound,Potency
1,CCCOC(=O)c1ccccc1O,inactive
2,CN=C(N)NCCC[C@H](N)C(=O)O,inactive
3,Nc1nc(NC2CC2)c2ncn([C@@H]3C=C[C@@H](CO)C3)c2n1,inactive
4,O=P(O)(O)CP(=O)(O)O,inactive
5,O=C1OC(O)C(C(Cl)Cl)=C1Cl (stereo not drawn),17.8 µM (active)
6,C=CCc1cc(S(=O)(=O)c2ccc(O)c(CC=C)c2)ccc1O,30.6 µM (active)
7,N[C@H](C(=O)O)[C@@H]1CC(Cl)=NO1,2.66 µM (active)
8,CCC(C)(C)c1ccc(CC(C)CN2C[C@@H](C)O[C@@H](C)C2)cc1 (stereo partly drawn),0.841 µM (active)
9,COC(=O)C[C@](O)(CCCC(C)(C)O)C(=O)O[C@@H]1C(OC)=CC23CCCN2CCc2cc4c(cc2[C@H]13)OCO4 (stereo partly drawn),29.8 nM (active) and 23.7 nM (active)
10,CC1=C(/C=C/C(C)=C/C=C/C(C)=C\C(=O)O)C(C)(C)CCC1,61.3 µM (active)
11,Oc1ccc(Cl)cc1C1CCCC1,48.6 µM (active)
12,S=C1NC=NC2N=CNC12 (stereo not drawn),54.5 µM (active)
13,COc1cc(NS(C)(=O)=O)ccc1Nc1c2ccccc2nc2ccccc12,0.0596 µM (active)
14,N[C@@H](Cc1cnc[nH]1)C(=O)O,inactive
15,CC(Cc1ccc(O)c(O)c1)C(C)Cc1ccc(O)c(O)c1 (stereo not drawn),13.7 µM (active)
16,CC(C)c1ncc([N+](=O)[O-])n1C,inactive

row,Compound,Potency
1,CCC(=O)OC(OP(=O)(CCCCc1ccccc1)CC(=O)N1C[C@H](C2CCCCC2)C[C@H]1C(=O)O)C(C)C (stereo partly drawn),inactive
2,C/C(=C\C(=O)OCCCCCCCCC(=O)O)C[C@@H]1OC[C@H](C[C@@H]2O[C@H]2[C@@H](C)[C@H](C)O)[C@@H](O)[C@H]1O,1.5 µM (active)
3,C[C@@H]1O[C@@H](OC[C@H]2O[C@@H](Oc3c(-c4ccc(OCCO)c(OCCO)c4)oc4cc(OCCO)cc(O)c4c3=O)[C@H](O)[C@@H](O)[C@@H]2O)[C@H](O)[C@H](O)[C@H]1O,inactive
4,CNCCC=C1c2ccccc2CCc2ccccc21,6.68 µM (active)
5,CCCCCCCCCCCCCCCCC(C(=O)O)C(O)(CC(=O)O)C(=O)O (stereo not drawn),inactive
6,CC(=O)Oc1cc(C(F)(F)F)ccc1C(=O)O,inactive
7,O=C(O)COc1ccc(C(=O)c2cccs2)c(Cl)c1Cl,inactive
8,OCC1(CO)COC(C(Cl)(Cl)Cl)OC1,inactive
9,N[C@H](CO)C(=O)O,inactive
10,CCCC(=O)c1cc(O)c(O)cc1O,24.3 µM (active)
11,CNC(=O)C[C@@H](N)C(=O)N[C@@H](C(=O)N[C@@H]1C(=O)N2[C@@H]1SC(C)(C)[C@@H]2C(=O)O)c1ccc(O)cc1,inactive
12,Cc1cc(N)c2ccccc2[n+]1CCCCCCCCCC[n+]1c(C)cc(N)c2ccccc21,2.54 µM (active)
13,O=C1c2c(O)cccc2[C@H]([C@@H]2O[C@H](CO)[C@@H](O)[C@H](O)[C@H]2O)c2cc(CO)cc(O)c21,inactive
14,CCCCCCCCOC(=O)c1cc(O)c(O)c(O)c1,0.545 µM (active)
15,FC(F)(F)C(F)(F)C(F)(F)C(F)(F)C(F)(F)F,inactive

# Experiment: qHTS assay for identifying genotoxic compounds that show differential cytotoxicity against isogenic chicken DT40 cell lines with known DNA damage response pathways - Rev3 mutant cell line (AID 743014); note: nearly all actives have a fitted effect of over 55% in size
# Conditions: chicken DT40 Rev3-/- viability, CellTiter-Glo, 40 h; series mostly up to 68.4 µM
row,Compound,Potency
1,O=C1OC(O)C(C(Cl)Cl)=C1Cl (stereo not drawn),1.26 µM (active)
2,C=CCc1cc(S(=O)(=O)c2ccc(O)c(CC=C)c2)ccc1O,68.6 µM (active)
3,N[C@H](C(=O)O)[C@@H]1CC(Cl)=NO1,2.66 µM (active)
4,COC(=O)C[C@](O)(CCCC(C)(C)O)C(=O)O[C@@H]1C(OC)=CC23CCCN2CCc2cc4c(cc2[C@H]13)OCO4 (stereo partly drawn),21.1 nM (active) and 26.6 nM (active)
5,N[C@@H](Cc1ccc(O)c(O)c1)C(=O)O,inactive
6,CC1=C(/C=C/C(C)=C/C=C/C(C)=C\C(=O)O)C(C)(C)CCC1,61.3 µM (active)
7,S=C1NC=NC2N=CNC12 (stereo not drawn),48.6 µM (active)
8,COc1cc(NS(C)(=O)=O)ccc1Nc1c2ccccc2nc2ccccc12,0.0668 µM (active)
9,C/C(=C\C(=O)OCCCCCCCCC(=O)O)C[C@@H]1OC[C@H](C[C@@H]2O[C@H]2[C@@H](C)[C@H](C)O)[C@@H](O)[C@H]1O,1.5 µM (active)
10,COc1cc2c(c(OC)c1OC)-c1c(cc3c(c1OC)OCO3)C[C@@H](C)[C@](C)(O)C2,inactive
11,CCCC(=O)c1cc(O)c(O)cc1O,29.8 µM (active)
12,Cc1cc(N)c2ccccc2[n+]1CCCCCCCCCC[n+]1c(C)cc(N)c2ccccc21,2.54 µM (active)
13,O=C1c2c(O)cccc2[C@H]([C@@H]2O[C@H](CO)[C@@H](O)[C@H](O)[C@H]2O)c2cc(CO)cc(O)c21,inactive
14,CCCCCCCCOC(=O)c1cc(O)c(O)c(O)c1,1.37 µM (active)

# Experiment: qHTS assay for identifying genotoxic compounds that show differential cytotoxicity against isogenic chicken DT40 cell lines with known DNA damage response pathways - Rad54/Ku70 mutant cell line (AID 743015); note: nearly all actives have a fitted effect of over 60% in size
# Conditions: DT40 Rad54/Ku70 mutant viability, CellTiter-Glo, 40 h; series mostly up to 66.8 µM
row,Compound,Potency
1,CCCOC(=O)c1ccccc1O,inactive
2,CN=C(N)NCCC[C@H](N)C(=O)O,inactive
3,Nc1nc(NC2CC2)c2ncn([C@@H]3C=C[C@@H](CO)C3)c2n1,inactive
4,O=P(O)(O)CP(=O)(O)O,inactive
5,O=C1OC(O)C(C(Cl)Cl)=C1Cl (stereo not drawn),19.9 µM (active)
6,C=CCc1cc(S(=O)(=O)c2ccc(O)c(CC=C)c2)ccc1O,54.5 µM (active)
7,N[C@H](C(=O)O)[C@@H]1CC(Cl)=NO1,2.98 µM (active)
8,CCC(C)(C)c1ccc(CC(C)CN2C[C@@H](C)O[C@@H](C)C2)cc1 (stereo partly drawn),0.841 µM (active)
9,COC(=O)C[C@](O)(CCCC(C)(C)O)C(=O)O[C@@H]1C(OC)=CC23CCCN2CCc2cc4c(cc2[C@H]13)OCO4 (stereo partly drawn),0.0237 µM (active)
10,N[C@@H](Cc1ccc(O)c(O)c1)C(=O)O,inactive
11,CC1=C(/C=C/C(C)=C/C=C/C(C)=C\C(=O)O)C(C)(C)CCC1,68.8 µM (active)
12,Oc1ccc(Cl)cc1C1CCCC1,27.3 µM (active)
13,CC(C)COC(=O)OCN1C(=O)CN(CCN2CC(=O)N(COC(=O)OCC(C)C)C(=O)C2)CC1=O,0.188 µM (active)
14,COc1cc(NS(C)(=O)=O)ccc1Nc1c2ccccc2nc2ccccc12,0.0084 µM (active)
15,N[C@@H](Cc1cnc[nH]1)C(=O)O,inactive
16,CC(Cc1ccc(O)c(O)c1)C(C)Cc1ccc(O)c(O)c1 (stereo not drawn),15.4 µM (active)
17,CC(C)c1ncc([N+](=O)[O-])n1C,inactive

row,Compound,Potency
1,CCC(=O)OC(OP(=O)(CCCCc1ccccc1)CC(=O)N1C[C@H](C2CCCCC2)C[C@H]1C(=O)O)C(C)C (stereo partly drawn),inactive
2,C/C(=C\C(=O)OCCCCCCCCC(=O)O)C[C@@H]1OC[C@H](C[C@@H]2O[C@H]2[C@@H](C)[C@H](C)O)[C@@H](O)[C@H]1O,2.37 µM (active)
3,C[C@@H]1O[C@@H](OC[C@H]2O[C@@H](Oc3c(-c4ccc(OCCO)c(OCCO)c4)oc4cc(OCCO)cc(O)c4c3=O)[C@H](O)[C@@H](O)[C@@H]2O)[C@H](O)[C@H](O)[C@H]1O,inactive
4,CNCCC=C1c2ccccc2CCc2ccccc21,11.9 µM (active)
5,CCCCCCCCCCCCCCCCC(C(=O)O)C(O)(CC(=O)O)C(=O)O (stereo not drawn),inactive
6,CC(=O)Oc1cc(C(F)(F)F)ccc1C(=O)O,inactive
7,O=C(O)COc1ccc(C(=O)c2cccs2)c(Cl)c1Cl,inactive
8,OCC1(CO)COC(C(Cl)(Cl)Cl)OC1,inactive
9,N[C@H](CO)C(=O)O,inactive
10,CCCC(=O)c1cc(O)c(O)cc1O,45 µM (active)
11,O=S(=O)(O)CC(S)CS (stereo not drawn),3.76 µM (active)
12,CNC(=O)C[C@@H](N)C(=O)N[C@@H](C(=O)N[C@@H]1C(=O)N2[C@@H]1SC(C)(C)[C@@H]2C(=O)O)c1ccc(O)cc1,inactive
13,Cc1cc(N)c2ccccc2[n+]1CCCCCCCCCC[n+]1c(C)cc(N)c2ccccc21,2.85 µM (active)
14,O=C1c2c(O)cccc2[C@H]([C@@H]2O[C@H](CO)[C@@H](O)[C@H](O)[C@H]2O)c2cc(CO)cc(O)c21,inactive
15,CCCCCCCCOC(=O)c1cc(O)c(O)c(O)c1,0.611 µM (active)
16,FC(F)(F)C(F)(F)C(F)(F)C(F)(F)C(F)(F)F,inactive
